PubChem BioAssay AID837 (The Scripps Research Institute Molecular Screening Center, 2007)
The source made the active and inactive calls.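 How the source made its calls: active means relative FRET score above 0.01, or acceptor fluorescence over 30% below the sample-well median; inactive means the rest.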

Each compound was assayed against Protein Rev (Human immunodeficiency virus type 1 group M subtype B (isolate WMJ22)) (UniProt P05866) (assay: disruptors of Rev peptide-RRE RNA complex – biochemical, FRET, acceptor and relative FRET calls, confirmation (AID 837;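 further: relative FRET combines rise in Cy5 acceptor with fall in fluorescein donor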)). Details: Fl-Rev peptide / Cy5-RRE RNA FRET, 1536-well; at 8 µM.
Protein Rev (Human immunodeficiency virus type 1 group M subtype B (isolate WMJ22)), sequence (P05866 whole entry, looked up): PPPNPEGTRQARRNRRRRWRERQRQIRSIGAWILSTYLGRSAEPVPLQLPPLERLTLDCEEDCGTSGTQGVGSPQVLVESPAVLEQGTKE

Structure (SMILES) | outcome
CCCCOC(=O)Cn1c(=N)n(CCC)c2ccccc21 | inactive
COc1ccc2c3c(cccc13)NN=C2C | inactive
COC(CNc1cc(=O)oc2ccccc12)OC | inactive
CN=C1c2cc3cc(OC)ccc3n2CCN1Cc1ccccc1 | inactive
O=C(N/N=C/c1cccc(F)c1)c1cc(-c2ccco2)nc2ccccc12 | active; quenches the donor
CN(C)CC(O)COc1ccc(C(C)(C)c2ccc(OCC(O)CN(C)C)cc2)cc1 (stereo not given) | inactive
Nc1nc(Nc2ccccc2)nc2ccccc12 | inactive
CCCN(N=Nc1cccc([N+](=O)[O-])c1)c1cccc([N+](=O)[O-])c1 | inactive
Cc1ccc(C(=O)NNC(=O)CSc2nnc3c(n2)[nH]c2ccc(F)cc23)cc1 | active; quenches the donor
OC(COc1ccc(C2C=CCC2)cc1)CN1CCCCC1 (stereo not given) | inactive
CC(C)CN=c1cc(-c2ccccc2)oc2ccc(Cl)cc12 | active
Cc1cccc(NC2=NC3(CCCCC3)N=C(N)N2)c1C | inactive
COc1ccc(Nc2nc(N3CCCCC3)c3ccccc3n2)cc1 | inactive
C1=C2C[N+]3(CCCC3)CC2Cc2ccc3ccccc3c21 (stereo not given) | inactive
OC(CN1C2=NCCCN2c2ccccc21)c1ccc(Br)cc1 (stereo not given) | inactive
CCC1=NNc2cccc3c(OC)ccc1c23 | inactive
Nc1nc(CN2CCCCCC2)nc(Nc2ccc(F)cc2)n1 | inactive
CCCCOc1ccc(CSC(=N)N)cc1[N+](=O)[O-] | inactive
CCN(CC)CCCOc1ccc(C)cc1Br | inactive
CCN(CC)CCNC1=NCCn2c1cc1cc(OC)ccc12 | active
